Compounds with a hit are over-represented: about 1.6% of the library has one in this group of screens.
EphB4 antag – EphB4-ephrin-B2 interaction antagonism; P54760; EphB4 LBD / TNYL-RAW-Alexa532 peptide, fluorescence polarization; inhibition, % at 7 µM; 0.15% of 97,000 active;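 active = inhibition above the screen-wide mean inhibition plus 3 SD, cut at about 15% in these data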;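 note: 0% = DMSO wells and 100% = excess unlabeled TNYL-RAW peptide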
FAK blocker – FAK (human) kinase inhibition; Q05397; AID 727; inhibition, %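 (tested at 7 µM)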; biochemical FAK kinase activity assay; 0.84% of 97,000 active; in the data active = inhibition above about 19%;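 note: 0% = DMSO and 100% = reference compound high control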
Target sequence (Q05397 whole entry, looked up): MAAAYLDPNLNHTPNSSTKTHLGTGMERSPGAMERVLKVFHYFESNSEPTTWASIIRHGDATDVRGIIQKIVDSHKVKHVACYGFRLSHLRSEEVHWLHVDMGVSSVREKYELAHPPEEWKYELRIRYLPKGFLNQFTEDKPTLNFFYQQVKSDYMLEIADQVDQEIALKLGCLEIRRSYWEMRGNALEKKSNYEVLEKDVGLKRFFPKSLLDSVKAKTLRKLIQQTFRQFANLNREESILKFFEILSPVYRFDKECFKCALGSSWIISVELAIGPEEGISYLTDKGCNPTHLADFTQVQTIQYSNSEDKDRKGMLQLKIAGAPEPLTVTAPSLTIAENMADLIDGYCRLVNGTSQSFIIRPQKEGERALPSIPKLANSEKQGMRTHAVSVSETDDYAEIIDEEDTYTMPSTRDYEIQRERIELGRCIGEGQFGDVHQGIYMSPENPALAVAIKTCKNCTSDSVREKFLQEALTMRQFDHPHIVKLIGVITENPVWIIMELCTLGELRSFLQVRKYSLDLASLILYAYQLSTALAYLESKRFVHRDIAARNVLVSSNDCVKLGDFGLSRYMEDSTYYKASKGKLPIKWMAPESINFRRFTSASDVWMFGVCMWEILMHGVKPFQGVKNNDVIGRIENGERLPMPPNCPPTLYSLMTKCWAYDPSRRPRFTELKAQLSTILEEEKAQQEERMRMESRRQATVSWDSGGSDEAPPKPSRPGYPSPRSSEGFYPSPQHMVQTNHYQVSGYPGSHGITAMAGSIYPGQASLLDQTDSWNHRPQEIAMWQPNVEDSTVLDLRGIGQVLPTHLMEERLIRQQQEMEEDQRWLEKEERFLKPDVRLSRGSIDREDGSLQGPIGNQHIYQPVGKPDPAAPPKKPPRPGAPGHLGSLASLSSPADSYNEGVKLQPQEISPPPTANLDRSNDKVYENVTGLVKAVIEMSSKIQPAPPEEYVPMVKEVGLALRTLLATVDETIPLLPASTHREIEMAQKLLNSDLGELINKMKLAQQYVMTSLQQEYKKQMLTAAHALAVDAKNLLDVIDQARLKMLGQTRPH
PLK1 PBD inh – blocks phosphopeptide binding to human Plk1 polo box domain; Plk1 PBD phosphopeptide binding, fluorescence polarization; inhibition, %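 (tested at about 20 µM)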; 0.13% of 97,000 active; in the data active = inhibition above about 34%, passing the limit was not always enough
Smad3 inh – inhibitors of human Smad3 transcription factor binding; P84022; TR-FRET Smad3/Dy647-FoxH1 peptide binding, europium anti-His; inhibition, % at 25 µM; 0.29% of 88,000 active; AID 630;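 active = compounds that reduce the energy-transfer binding signal between the protein and its labelled peptide by more than half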;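 note: 0% = Smad3 plus labelled peptide maximal FRET and 100% = peptide-only background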
PLK1 inh – inhibitors of human PLK1 kinase. P53350. inhibition, % at 10 µM. 0.53% of 97,000 active. recombinant PLK1 kinase, TR-FRET peptide phosphorylation;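 active = inhibition of 50% or more in the single-concentration screen; inactive = inhibition below 50%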;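 note: 0% = DMSO max control and 100% = H-89 dihydrochloride min control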
* marks the source's active call; other numbers are inactive results; . = not tested or not shown; [ ] = dose if it differs, or a comment.

SMILES	EphB4 antag	FAK blocker	PLK1 PBD inh	Smad3 inh	PLK1 inh
CN(C)c1nccc(Nc2ccccc2)c1C#N	16*	0	-14	-10	-3
O=C(NCCN1C(=O)C2C3C=CC(C3)C2C1=O)Nc1ccccc1 (stereo not drawn)	3	1	11	5	67*
Cc1cc(=O)[nH]c(SCC(=O)NCCc2ccccc2)n1	1	3	-7	96*	11
Cc1nnc(SCC(=O)NCc2ccccc2)[nH]c1=O	4	-3	25	63*	-6
O=C(Nc1cccc(NC(=O)c2ccccc2[N+](=O)[O-])n1)c1ccccc1[N+](=O)[O-]	-1	5	12	.	-6
Cc1c(C(=O)O)nc(/C=C/C(=O)O)[nH]c1=O	.	.	.	4	.
COc1cccc(-n2c(Cc3cc(=O)[nH]c(=O)[nH]3)nnc2SC(C)C)c1	-6	-2	-2	5	62*
CCn1c(=O)c(-c2ccccc2)c(O)c2ccccc21	-2	0	24	14	-6
O=C(/C=C/c1ccccc1Cl)NCc1ccccc1	16*	0	0	.	-9
Cc1nnsc1C(=O)Nc1cc(Cl)ccc1Cl	-5	0	-1	1	-8
O=C(O)CCC(=O)C(=O)O	.	.	.	-2	.
COc1ccc2c(c1)c1c(C)c3cnccc3c(C)c1n2CCCN	.	.	.	87*	.
CC(C(=O)O)n1c(C(F)(F)F)nc2ccccc21 (stereo not drawn)	-3	1	-16	3	-3
CCCc1c(C)c2c(C)[nH]nc2oc1=O	0	15	21	16	58*
Cc1ccc(C)c(/C(=N/N=C(N)N)C2CC2)c1	.	.	.	-3	.
COc1ccc(CN2C(=O)C(O)(CC(=O)c3ccc4c(c3)OCO4)c3ccccc32)cc1OC (stereo not drawn)	3	0	29	75*	3
Cc1nc(C)c(C(=O)N/N=C/c2cn(C)c3ccccc23)s1	1	1	-12	.	0
CC(=O)c1ccc(OCC(O)CN2CCOCC2)cc1 (stereo not drawn)	-6	2	-19	1	65*
CCN1CCN(CC(=O)NC2CCCC2)C(=O)C1=O	1	-2	-22	-11	68*
Cc1cc(Nc2cccc(Cl)c2)n2ncnc2n1	.	.	.	-2	.
CC1CCN(c2nc(-c3ccccc3O)nc3ccccc23)CC1	4	-2	14	4	-17
Cc1ccc(N/C=C/C(=O)c2sc(-c3ccccc3)nc2C)cc1	-3	1	7	.	-2
CCOC(=O)N1CCN(C(=O)CS(=O)Cc2nc(-c3ccc(C)cc3)oc2C)CC1 (stereo not drawn)	-2	2	4	4	-13
CC(=O)C(=Nc1ccc(Cl)cc1Cl)NNc1cccc(Cl)c1	6	2	8	-14	2
CCNc1oc(COc2cccc(C)c2)nc1C#N	-4	0	16	.	-8
SMILES	EphB4 antag	FAK blocker	PLK1 PBD inh	Smad3 inh	PLK1 inh
FC(F)Sc1ccc(Nc2ncnc3nc[nH]c23)cc1	-6	10	9	13	60*
CC(C)c1ccc2c(c1)CC[C@@H]1[C@](C)(CN)CCC[C@@]21C	.	.	.	12	.
Cc1cc(C)cc(N2CC(c3nc4ccccc4n3C)CC2=O)c1 (stereo not drawn)	-7	-5	-1	1	58*
N#Cc1cc2c(nc1SCc1ccccc1)CCC2	0	3	-2	52*[fluorescence artefact?]	-11
CCOCC(=O)Nc1nc2c(s1)C(=O)CC(C)(C)C2	-5	0	10	18	41
Nc1ncnc2nc[nH]c12.Nc1ncnc2nc[nH]c12.[Cl][Pt]([Cl])([Cl])[Cl]	.	.	.	71*	.
Cc1csc2ncc(C(=O)NCc3ccccn3)c(=O)n12	.	.	.	-2	.
CCn1c(=O)c(C(=O)Nn2c(C)nc3ccccc3c2=O)c(O)c2ccccc21	.	.	.	19	.
O=C1c2cccc(O)c2C(=O)c2c(O)cccc21	.	.	.	12	.
COc1ccc(C2(CNC(C)=O)CCOCC2)cc1OC	-7	1	12	-2	62*
CCn1cc(C(=O)N2CCCCC2)c(=O)c2cc(S(=O)(=O)N3CCC(C)CC3)ccc21	3	-1	-5	9	50*
CCOC(=O)c1c(NC(C)=O)sc2c1CCC(C=NCCCN(CC)CC)=C2Sc1ccccc1	-5	6	-17	-4	-6
CCOc1ccc(-c2nc(CSCC(=O)N3CCN(c4cccc(OC)c4)CC3)c(C)o2)cc1	2	3	-5	2	64*
O=C1C(=O)c2ccc(-c3ccccc3)cc2-c2ccccc21	2	56*	29	66*[fluorescence artefact?]	-3
COc1cccc(-c2nc(CS(=O)CC(=O)NC3CC3)c(C)o2)c1 (stereo not drawn)	-3	3	-12	5	69*
COc1ccc(C(=O)[C@H](Br)[C@H](Br)C(=O)O)cc1	.	.	.	26	.
N#Cc1ccc(NC(=O)C2CC(c3ccc(F)cc3)=NO2)cc1 (stereo not drawn)	12	4	-20	-5	-16
CCOc1ccc2nc(SCC(=O)Nc3ccc4c(c3)OCCO4)[nH]c2c1	5	-1	-6	0	-11
O=C(Nc1nnc(-c2cccs2)o1)c1cccc(C(F)(F)F)c1	3	-3	12	-9	61*
Cc1oc(-c2cccc(Cl)c2)nc1CN1CCCC(C(=O)NCc2ccco2)C1 (stereo not drawn)	-7	-2	8	0	3
C=CCn1c(NC(=O)c2ccccc2)c(C#N)c2nc3ccccc3nc21	.	.	.	67*	.
O=C(O)c1ccccc1COc1ccccc1Cl	8	2	-9	-7	-11
CCC1=C(C[C@H]2NCCc3ccccc32)C[C@H]2c3cc(OC)c(OC)cc3CCN2C1	.	.	.	5	.
Cc1nn(C)cc1CN(C)C(=O)c1nn2c(c1Cl)NC(c1cccs1)CC2C(F)(F)F (stereo not drawn)	3	-1	6	1	-10
COC(=O)CSc1nc2ccc(C)cc2[nH]1	-3	-4	-9	21	-1
SMILES	EphB4 antag	FAK blocker	PLK1 PBD inh	Smad3 inh	PLK1 inh
O=S(=O)(c1ccc2ccccc2c1)N1CCC(c2nc(-c3ccncc3)no2)CC1	-2	3	-2	9	-1
CCOC(=O)C1=C(C)NC(=O)NC1c1ccc(C)o1 (stereo not drawn)	-7	2	18	-15	69*
Cc1cccc(-c2nc(CS(=O)CC(=O)N3CCCCC3)c(C)o2)c1 (stereo not drawn)	2	-1	-7	9	66*
COc1ccccc1C1CC(c2c(-c3ccccc3)c3cc(Cl)ccc3[nH]c2=O)=NN1S(C)(=O)=O (stereo not drawn)	17*	8	-28	16	-5
N[C@H](CO)C(=O)NCC(=O)O	.	.	.	-4	.
Cc1ccc(S(=O)(=O)N=S(CC2CC2(Cl)Cl)CC2CC2(Cl)Cl)cc1 (stereo not drawn)	3	-2	10	6	-2
Cn1c2ccc(Cl)cc2c2nc3ccccc3nc21	-5	0	14	9	67*
CN(C)c1ccc(O)c2c1CC1CC3[C@@H](N(C)C)C(=O)C(C(N)=O)=C(O)[C@]3(O)C(=O)C1=C2O (stereo partly drawn)	.	.	.	55*[fluorescence artefact?]	.
O=C(O)c1cc2ccccc2c(Cc2c(O)c(C(=O)O)cc3ccccc23)c1O	.	.	.	21	.
CC(C)NC1(C(N)=O)CCN(Cc2ccccc2)CC1	.	.	.	-5	.

Screens deposited in PubChem BioAssay by several laboratories.
